Test results from PubChem BioAssay (Tox21).
“And” between values parts separate entries of the source, which are not always exact repeats. Equal values may be shown once. Results filed as inconclusive are left out. The source holds several records for some structures; these can differ, active in one and inactive in another. The source made the active and inactive calls. Unless noted, the call rests on the fitted dose curve; in most records, active means well fitted curve in the direction sought with a large enough effect in the repeat runs; inconclusive means weak or mixed curves; inactive means no such curve, though single readings can be large; an effect the other way counts as inactive or inconclusive.

Experiments:
[1] = qHTS assay to identify small molecule agonists of the estrogen receptor alpha (ER-alpha) signaling pathway in the presence of an antagonist - cell viability counter screen (AID 1259386);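 further: cells exposed to compounds for 22 h at 37 °C before the viability read; nearly all actives have a fitted effect of over 30% in size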; further: potency means the concentration at half of the fitted maximal effect
How it was run: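 VM7Luc4E2, stripped-serum pre-culture 5 d; 24hr plating; +ICI-182,780 10.0nM final; cpds 15 conc, 22hr, 37C/5% CO2; CellTiter-Fluor added at 21hr, fluorescence 1hr later.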

[2] = biological target: Progesterone receptor (Homo sapiens) (UniProt P06401); test: qHTS assay to identify small molecule agonists of the progesterone receptor (PR) signaling pathway (AID 1346784; calls by dose curve; further: nearly all actives have a fitted effect of over 30% in size)
Progesterone receptor (Homo sapiens), sequence (P06401 whole entry, looked up): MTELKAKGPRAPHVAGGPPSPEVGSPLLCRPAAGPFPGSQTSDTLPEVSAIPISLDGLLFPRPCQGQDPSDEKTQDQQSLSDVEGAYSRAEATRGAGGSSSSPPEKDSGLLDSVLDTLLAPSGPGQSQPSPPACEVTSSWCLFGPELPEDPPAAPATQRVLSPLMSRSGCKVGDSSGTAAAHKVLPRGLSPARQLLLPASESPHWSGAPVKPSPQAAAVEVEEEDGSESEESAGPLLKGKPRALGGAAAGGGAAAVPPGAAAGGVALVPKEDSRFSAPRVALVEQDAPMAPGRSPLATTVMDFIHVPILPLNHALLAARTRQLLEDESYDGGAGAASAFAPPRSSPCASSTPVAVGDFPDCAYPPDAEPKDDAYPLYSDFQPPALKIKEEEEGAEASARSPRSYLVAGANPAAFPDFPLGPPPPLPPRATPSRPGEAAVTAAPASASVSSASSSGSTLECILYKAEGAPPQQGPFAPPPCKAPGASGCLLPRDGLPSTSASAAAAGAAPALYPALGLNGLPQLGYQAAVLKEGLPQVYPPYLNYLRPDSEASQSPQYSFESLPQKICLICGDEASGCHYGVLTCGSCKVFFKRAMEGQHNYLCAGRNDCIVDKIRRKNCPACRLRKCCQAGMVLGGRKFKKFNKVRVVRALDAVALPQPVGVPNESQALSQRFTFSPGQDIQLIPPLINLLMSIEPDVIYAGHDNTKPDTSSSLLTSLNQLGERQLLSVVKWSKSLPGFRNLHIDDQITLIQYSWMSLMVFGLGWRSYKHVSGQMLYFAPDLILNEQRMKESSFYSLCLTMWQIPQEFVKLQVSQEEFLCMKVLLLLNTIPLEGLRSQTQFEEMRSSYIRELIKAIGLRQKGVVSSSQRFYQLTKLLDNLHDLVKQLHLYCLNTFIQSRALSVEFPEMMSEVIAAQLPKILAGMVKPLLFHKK
How it was run: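 PR-UAS-bla HEK 293T cells (beta-lactamase reporter under UAS) in 2% charcoal-stripped FBS, dosed with 23 nL compound after 6 hr, incubated 16hr at 37C. LiveBLAzer B/G FRET substrate added, fluorescence read after 2 hours.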

[3] = qHTS assay to identify small molecule agonists of the TGF-beta/Smad signaling pathway - cell viability counter screen (AID 1346829); further: top concentration of the series differs between compounds; nearly all actives have a fitted effect of over 45% in size
How it was run: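 CellTiter-Glo luminescence readout; SBE-bla HEK 293T cells, overnight plating, compound 5 hr at 37 C/5% CO2, then bla substrate 2 hr RT, then CellTiter-Glo 30 min RT.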

[4] = biological target: Thyrotropin-releasing hormone receptor (Homo sapiens) (UniProt P34981); test: qHTS assay to identify small molecule antagonists of the thyrotropin-releasing hormone receptor (TRHR) signaling pathway (AID 1346877; active means well fitted inhibition curve with a large enough effect in the repeat runs, not every such curve was filed as active; further: series mostly up to about 51 µM)
Thyrotropin-releasing hormone receptor (Homo sapiens), sequence (P34981 whole entry, looked up): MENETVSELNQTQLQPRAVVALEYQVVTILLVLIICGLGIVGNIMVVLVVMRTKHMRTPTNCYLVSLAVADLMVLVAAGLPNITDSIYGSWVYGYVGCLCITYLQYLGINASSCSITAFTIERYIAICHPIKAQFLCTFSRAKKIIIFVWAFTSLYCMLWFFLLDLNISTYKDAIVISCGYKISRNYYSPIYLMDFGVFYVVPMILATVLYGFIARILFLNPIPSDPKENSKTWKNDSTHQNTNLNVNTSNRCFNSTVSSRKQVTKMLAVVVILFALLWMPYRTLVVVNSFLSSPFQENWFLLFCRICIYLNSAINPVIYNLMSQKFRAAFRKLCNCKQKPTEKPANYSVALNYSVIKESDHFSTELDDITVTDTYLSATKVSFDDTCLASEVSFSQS
How it was run: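 Intracellular calcium fluorescence, read kinetically every second over 3 min, reports TRH-evoked signalling in HEK293 cells carrying TRHR. Test compounds were added 5 min ahead of a 1 nM TRH challenge.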

[5] = biological target: Thyrotropin-releasing hormone receptor (Homo sapiens) (UniProt P34981); test: qHTS assay to identify small molecule agonists of the thyrotropin-releasing hormone receptor (TRHR) signaling pathway (AID 1346891; calls by dose curve; further: series mostly up to about 58 µM)
How it was run: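 HEK293 cells expressing TRHR plated 18 h at 37 C/5% CO2, calcium dye-loaded 2 h at 37 C, then compound added (agonist mode); kinetic calcium fluorescence read 3 min at 1 s intervals; 15 concentrations in triplicate.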

[6] = Human pregnane X receptor (PXR) small molecule agonists, qHTS cell viability counter screen (AID 1346977); further: nearly all actives have a fitted effect of over 50% in size; further: potency means the concentration at half of the fitted maximal effect
How it was run: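 PXR-Luc HepG2 cells (2,000/well, 5% charcoal-stripped FBS) preincubated 5 hr, then exposed to compounds 24 hr at 37 C. Viability read in the same wells by CellTiter-Fluor fluorescence, reagent added at 23 hr, 1 hr incubation.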

[7] = Caspase-3/7 induction in HepG2 cells by small molecules, qHTS assay (AID 1346978); further: nearly all actives have a fitted effect of over 15% in size; further: potency means the concentration at half of the fitted maximal effect
How it was run: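 Wild-type HepG2 cells (2,000/well) were settled 5 h at 37 C, 5% CO2, then exposed to compounds in DMSO for 17 h. Caspase-3/7 activity was read by luminescence 30 min after adding Caspase-Glo 3/7 reagent at room temperature.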

[8] = Caspase-3/7 induction in CHO-K1 cells by small molecules, qHTS cell viability counter screen (AID 1346979); further: nearly all actives have a fitted effect of over 35% in size; further: potency means the concentration at half of the fitted maximal effect
How it was run: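 Wild-type CHO-K1 cells (1,500/well) treated with compound after 5 h plating; after 16 h at 37C, viability read as CellTiter-Fluor fluorescence following 1 h reagent incubation, in the same wells as the caspase read.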

[9] = Caspase-3/7 induction in CHO-K1 cells by small molecules, qHTS assay (AID 1346980); further: nearly all actives have a fitted effect of over 15% in size; further: potency means the concentration at half of the fitted maximal effect
How it was run: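 Wild-type cells were seeded at 1,500 per well and settled 5 hr at 37 C, 5% CO2, then exposed to DMSO-dissolved compounds for 17 hr. Caspase-Glo 3/7 reagent was added, and luminescence was read after 30min at room temperature.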

[10] = Caspase-3/7 induction in HepG2 cells by small molecules, qHTS cell viability counter screen (AID 1346981); further: nearly all actives have a fitted effect of over 30% in size; further: potency means the concentration at half of the fitted maximal effect
How it was run: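 HepG2, WT, 2,000 cells/well; 5 hr pre-incubation 37 C/5% CO2; compound pin-transferred from DMSO; 16 hr exposure; CellTiter-Fluor, 1 hr; fluorescence read.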

[11] = biological target: Nuclear receptor subfamily 1 group I member 2 (Homo sapiens) (UniProt O75469); test: Human pregnane X receptor (PXR) small molecule agonists, qHTS assay (AID 1346982); further: nearly all actives have a fitted effect of over 35% in size; further: potency means the concentration at half of the fitted maximal effect
Nuclear receptor subfamily 1 group I member 2 (Homo sapiens), sequence (O75469 whole entry, looked up): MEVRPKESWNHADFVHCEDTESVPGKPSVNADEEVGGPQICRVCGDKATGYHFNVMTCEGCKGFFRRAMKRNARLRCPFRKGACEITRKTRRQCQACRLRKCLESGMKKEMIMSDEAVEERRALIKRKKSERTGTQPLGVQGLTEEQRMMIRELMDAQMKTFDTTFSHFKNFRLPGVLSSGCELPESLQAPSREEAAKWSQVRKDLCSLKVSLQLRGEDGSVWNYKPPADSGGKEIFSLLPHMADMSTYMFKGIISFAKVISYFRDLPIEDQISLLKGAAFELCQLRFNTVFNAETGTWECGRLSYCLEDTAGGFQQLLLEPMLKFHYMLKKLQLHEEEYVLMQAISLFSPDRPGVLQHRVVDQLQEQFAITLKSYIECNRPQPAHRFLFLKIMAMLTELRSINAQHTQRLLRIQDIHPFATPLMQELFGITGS
How it was run: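 Luciferase signal from ONE-Glo (30 min, room temperature) measured activation of hPXR-driven CYP3A4 reporter expression in PXR-Luc HepG2 cells treated with compounds for 24 hr at 37 C.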

[12] = biological target: Nuclear receptor subfamily 1 group I member 2 (Rattus norvegicus) (UniProt Q9R1A7); test: Rat pregnane X receptor (rPXR) activation by small molecules, qHTS assay (AID 1346983); conditions: rPXR luciferase reporter cells, One-Glo luminescence, 24 h; max activation: stronger effect = higher value; further: nearly all actives have a fitted effect of over 20% in size
Nuclear receptor subfamily 1 group I member 2 (Rattus norvegicus), sequence (Q9R1A7 whole entry, looked up): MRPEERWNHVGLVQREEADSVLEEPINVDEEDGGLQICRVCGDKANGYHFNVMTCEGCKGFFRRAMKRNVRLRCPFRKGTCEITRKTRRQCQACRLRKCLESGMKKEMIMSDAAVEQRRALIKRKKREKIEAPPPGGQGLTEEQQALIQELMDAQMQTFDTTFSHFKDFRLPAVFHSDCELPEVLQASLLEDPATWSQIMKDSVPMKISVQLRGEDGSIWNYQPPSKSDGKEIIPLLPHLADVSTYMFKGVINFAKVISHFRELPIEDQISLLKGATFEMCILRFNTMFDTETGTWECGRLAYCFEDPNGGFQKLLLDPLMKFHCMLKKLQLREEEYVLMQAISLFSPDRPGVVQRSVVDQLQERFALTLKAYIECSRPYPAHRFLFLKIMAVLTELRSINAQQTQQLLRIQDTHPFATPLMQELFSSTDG
How it was run: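 Cell-based rPXR luciferase reporter assay, 2,000 cells per well, rested 5hr at 37 C before compound addition in DMSO, then 24 hr at 37 C. One-Glo reagent was added and luminescence read after 30 min at room temperature.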

[13] = biological target: Nuclear receptor subfamily 1 group I member 2 (Homo sapiens) (UniProt O75469); test: Human pregnane X receptor (PXR) activation by small molecules, qHTS assay (AID 1346985); further: nearly all actives have a fitted effect of over 40% in size
How it was run: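 DPX-2 cells (HepG2 co-transfected with a PXR response element and a CYP3A4-promoter luciferase construct) were seeded at 2,000 per well, rested 5 hr at 37C, then exposed to DMSO-dissolved compounds for 24 hr. Activation was read as luciferase luminescence.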

[14] = biological target: Acetylcholinesterase (Homo sapiens) (UniProt P22303); test: Acetylcholinesterase (AChE) small molecule antagonists: colormetric cell-based qHTS assay (AID 1347395; calls by dose curve; further: nearly all actives have a fitted effect of over 30% in size; further: potency means the concentration at half of the fitted maximal effect)
Acetylcholinesterase (Homo sapiens), sequence (P22303 whole entry, looked up): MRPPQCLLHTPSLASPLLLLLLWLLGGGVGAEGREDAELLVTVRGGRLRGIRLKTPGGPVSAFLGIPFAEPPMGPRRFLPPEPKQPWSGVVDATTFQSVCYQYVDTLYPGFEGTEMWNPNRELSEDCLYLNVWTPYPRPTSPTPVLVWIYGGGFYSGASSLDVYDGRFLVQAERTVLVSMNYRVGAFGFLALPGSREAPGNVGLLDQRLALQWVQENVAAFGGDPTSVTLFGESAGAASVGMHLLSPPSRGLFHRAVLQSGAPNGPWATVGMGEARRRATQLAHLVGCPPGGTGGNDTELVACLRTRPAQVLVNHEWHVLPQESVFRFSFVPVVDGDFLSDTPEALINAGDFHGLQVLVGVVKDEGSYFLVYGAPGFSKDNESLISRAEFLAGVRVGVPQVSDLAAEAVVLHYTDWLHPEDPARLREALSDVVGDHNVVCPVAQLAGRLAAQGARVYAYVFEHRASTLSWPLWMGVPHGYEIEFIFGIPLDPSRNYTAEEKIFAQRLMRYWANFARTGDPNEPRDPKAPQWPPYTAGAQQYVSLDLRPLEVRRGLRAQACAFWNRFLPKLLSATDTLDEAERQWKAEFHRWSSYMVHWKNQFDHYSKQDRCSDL
How it was run: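 SH-SY5Y cells attached overnight, exposed to compound 30 min at 37 C, then given DTNB/acetylthiocholine; after 90 min at 37 C, colorimetric thiocholine read gives cellular AChE activity.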

[15] = biological target: Acetylcholinesterase (Homo sapiens) (UniProt P22303); test: Acetylcholinesterase (AChE) small molecule antagonists: enzyme-based qHTS assay (AID 1347397; calls by dose curve; further: nearly all actives have a fitted effect of over 55% in size; further: potency means the concentration at half of the fitted maximal effect); conditions: Potency: AChE enzyme activity inhibition
How it was run: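 Human recombinant acetylcholinesterase; substrate acetylthiocholine; thiocholine quantified with DTNB (colorimetric). Compound preincubation 30 min RT; reaction 10 min RT.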

[16] = qHTS assay to identify small molecule agonists of the TGF-beta/Smad signaling pathway (AID 1346859; active means well fitted activation curve with a large enough effect in the signal ratio in the repeat runs, not every such curve was filed as active; the % refers to the signal ratio; further: series mostly up to about 77 µM)
How it was run: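 SBE-bla HEK293T cells plated overnight, then compound exposure for 5 h at 37 C. Beta-lactamase reporter read with LiveBLAzer B/G FRET substrate after 2 h at room temperature, fluorescence at 405 nm excitation, 460/530 nm emission.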

[17] = qHTS assay to identify small molecule antagonists of the TGF-beta/Smad signaling pathway - cell viability counter screen (AID 1346824); further: nearly all actives have a fitted effect of over 50% in size
How it was run: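 SBE-bla HEK 293T cells were plated overnight at 37 C, then given compounds in DMSO plus TGF-beta1 (added as 0.25 ng/mL solution) for 5 hr. After the bla read, CellTiter-Glo was added to the same wells and luminescence read after 30 min at room temperature.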

[18] = qHTS assay to identify small molecule agonists of the progesterone receptor (PR) signaling pathway - cell viability counter screen (AID 1346799; calls by dose curve; further: nearly all actives have a fitted effect of over 45% in size; further: potency means the concentration at half of the fitted maximal effect)
How it was run: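 Counter screen in the PR-UAS-bla HEK293T wells (2% charcoal-stripped FBS, 16 h compound exposure at 37 C) after the bla read. CellTiter-Glo added, 30 min at room temperature, luminescence read as cell viability.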
On the % scale 0 is the no-effect control and ±100 the full control effect.

O=[N+]([O-])c1ccc(F)c([N+](=O)[O-])c1
active: Potency [1] 30.9 µM | Potency [6] 27.6 µM | Potency [8] 24.6 µM | Potency [10] 27.6 µM
inactive: Potency [2] | Potency [3] | Potency [4] | Potency [5] | Potency [7] | Potency [9] | Potency [11] | max activation [12] -9.38% | Potency [13] | Potency [14] | Potency [15]

C=CC(=O)NCNC(=O)C=C
active: Potency [11] 30.6 µM
inactive: Potency [1] | Potency [2] | Potency [3] | outcome [16] | Potency [5] | Potency [6] | Potency [7] | Potency [9] | Potency [10] | Potency [14] | Potency [15]

CNP(=O)(OC)Oc1ccc(C(C)(C)C)cc1Cl (stereo unspecified)
active: Potency [11] 17.2 µM | Potency [14] 71 µM | Potency [15] 79.6 µM
inactive: Potency [1] | Potency [2] | Potency [17] | Potency [3] | outcome [16] | Potency [5] | Potency [6] | Potency [7] | Potency [9] | Potency [10]

CCc1ccc(C(=O)NN(C(=O)c2cc(C)cc(C)c2)C(C)(C)C)cc1
inactive: Potency [2] | Potency [17] | Potency [3] | outcome [16] | Potency [4] | Potency [5] | Potency [6] | Potency [7] | Potency [9] | Potency [11] | Potency [14] | Potency [15]
active: Potency [1] 5.45 µM | Potency [8] 27.3 µM | Potency [10] 9.69 µM

CC(C)N(C(=O)COc1nnc(C(F)(F)F)s1)c1ccc(F)cc1
inactive: Potency [1] | Potency [2] | Potency [17] | Potency [3] | outcome [16] | Potency [6] | Potency [7] | Potency [8] | Potency [9] | Potency [10] | Potency [15]
active: Potency [14] 39.9 µM

CCCCc1c(C)nc(NCC)nc1OS(=O)(=O)N(C)C
inactive: Potency [2] | Potency [17] | Potency [3] | outcome [16] | Potency [4] | Potency [5] | Potency [7] | Potency [9] | Potency [14] | Potency [15]
active: Potency [1] 48.6 µM | Potency [6] 61.1 µM | Potency [8] 61.1 µM | Potency [10] 61.1 µM | Potency [11] 9.69 µM

CCOP(=S)(OCC)Oc1nc(Cl)c(Cl)cc1Cl
61.3 µM (active) and inactive: Potency [18]
active: Potency [14] 35.7 µM and 35.6 µM | Potency [15] 79.9 µM
17.3 µM (active) and inactive: Potency [11]
inactive: Potency [1] | Potency [2] | Potency [17] | Potency [3] | outcome [16] | Potency [4] | Potency [5] | Potency [6] | Potency [7] | Potency [8] | Potency [9] | Potency [10]

CCOP(=O)(OCC)SCCSCC
active: Potency [11] 58.3 µM | Potency [14] 3.4 µM and 7.96 µM | Potency [15] 7.61 µM and 20 µM
inactive: Potency [1] | Potency [2] | Potency [18] | Potency [17] | Potency [3] | outcome [16] | Potency [4] | Potency [5] | Potency [6] | Potency [7] | Potency [8] | Potency [9] | Potency [10]

CCC(C)(NC(=O)c1cc(Cl)c(C)c(Cl)c1)C(=O)CCl (stereo unspecified)
active: Potency [7] 61.5 µM | Potency [8] 24.5 µM | Potency [9] 21.8 µM
inactive: Potency [1] | Potency [2] | Potency [18] | Potency [17] | Potency [3] | Potency [4] | Potency [5] | Potency [14] | Potency [15]
